Hits are enriched below; roughly 2.8% of the tested compounds scored in any of these assays.
IDE cell activ: human IDE activators in live cells, primary screen, fluorescence polarization, HEK cells, FAbeta-B substrate | Insulin-degrading enzyme (Homo sapiens), P14735 | activation, % at 5.96 µM | FAbeta-B cleavage; 0% vehicle, 100% cell-free pure enzyme wells | AID 493087, 2011 | actives 0.073% (n = 340,000);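 active = activation above the mean of all tested compounds plus 3 SD, set per screening campaign, cut at about 17% in these data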
Granule exo inh: LAMP-1 surface exposure blockers, TALL-104 cells – cell-based, flow cytometry, MLPCN library, primary screen; TALL-104 LAMP-1 surface exposure; cells stimulated with thapsigargin and PMA; inhibition, % at 10 µM; actives 0.66% (n = 360,000);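 active = inhibition above about 55%, limit read from the data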
PP1 inh: PP1-alpha phosphatase inhibitors, primary screen, counter-screen for PP5 inhibitor project, biochemical, fluorescence, OMFP substrate, single point. actives 0.9% (n = 320,000). Serine/threonine-protein phosphatase PP1-alpha catalytic subunit (Homo sapiens), P62136. purified PP1alpha. inhibition, % at 6.7 µM. AID 2235, 2010;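 active = inhibition above the mean inhibition of all tested compounds plus 3 SD, computed separately for each screening campaign, cut at about 15% in these data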
IDE cell inh: human IDE inhibitors in live cells, primary screen, fluorescence polarization, HEK cells, FAbetaB substrate. inhibition, % at 5.59 µM. FAbetaB cleavage. Insulin-degrading enzyme (Homo sapiens), P14735. AID 434962, 2010. actives 0.41% (n = 320,000);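 active = percent inhibition above the average of all tested compounds plus 3 SD, set per screening campaign, cut at about 16% in these data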;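 also: IDE supplied by intact live HEK cells; FP after avidin binding of uncleaved biotin substrate so inhibition keeps polarization high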
SKKanGAS inh: S. pyogenes SKKanGAS growth inhibitors in kanamycin, primary screen, streptokinase expression inhibitor project, SKKanGAS strain, BacTiter-Glo luminescence | inhibition, % at 7.5 µM | 6 h | actives 1.3% (n = 300,000);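 active = mean replicate score, as percent of positive control median, at least 50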;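 also: strain carries kanamycin resistance gene driven by streptokinase promoter and grows in 40 µg/ml kanamycin; loss of luminescence reflects streptokinase promoter inhibition or plain growth inhibition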
PP5 primary: PP5 phosphatase inhibitors, primary screen, biochemical, fluorescence | inhibition, % at 6.7 µM | actives 0.18% (n = 320,000) | purified PP5c, OMFP substrate fluorescence;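 active = inhibition above the campaign's mean inhibition across all tested compounds plus 3 SD, cut at about 9.5% in these data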
Target sequence (P53041 whole entry, looked up): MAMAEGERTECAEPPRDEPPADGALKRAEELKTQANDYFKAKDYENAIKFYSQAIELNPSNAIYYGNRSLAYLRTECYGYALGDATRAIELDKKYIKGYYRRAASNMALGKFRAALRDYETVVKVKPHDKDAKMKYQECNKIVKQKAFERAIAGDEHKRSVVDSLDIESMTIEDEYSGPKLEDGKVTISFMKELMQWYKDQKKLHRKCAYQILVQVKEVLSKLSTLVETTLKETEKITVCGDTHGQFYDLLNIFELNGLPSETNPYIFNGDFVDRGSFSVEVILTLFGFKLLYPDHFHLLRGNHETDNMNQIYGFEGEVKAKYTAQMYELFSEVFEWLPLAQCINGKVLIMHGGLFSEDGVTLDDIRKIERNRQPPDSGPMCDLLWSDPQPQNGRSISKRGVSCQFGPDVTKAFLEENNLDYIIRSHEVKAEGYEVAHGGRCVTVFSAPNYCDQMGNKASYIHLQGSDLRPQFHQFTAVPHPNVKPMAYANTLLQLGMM
Numbers stand for hits; n = inactive; x = not tested or not shown.

SMILES	IDE cell activ	Granule exo inh	PP1 inh	IDE cell inh	SKKanGAS inh	PP5 primary
Cc1cc(N2CCN(C(C(=O)NC3CCCC3)c3ccc(F)cc3)CC2)c2ccccc2n1 (centres undefined)	x	n	x	x	x	x
CNC(=O)c1c(C)nc(SCC(=O)NCc2ccc(OC)cc2)c(C#N)c1-c1ccco1	n	n	n	n	n	n
O=C(CSC1=NNC(c2ccccn2)S1)Nc1ccccc1 (centres undefined)	n	n	n	25	n	n
N=C1/C(=C/c2coc3ccccc3c2=O)C(=O)N=C2SC(c3ccco3)=NN12	x	n	n	n	n	n
CC1CCN(c2ccccc2NC(=S)NC(=O)c2cccs2)CC1	n	n	n	n	87	n
COCCOC(=O)c1c(C)nc(SCC(=O)Nc2cccc3ccccc23)c(C#N)c1-c1ccco1	n	n	n	n	50	n
CCN(CC)S(=O)(=O)c1cccc(C(=O)N/N=C/c2cccc(O)c2O)c1	n	n	16	n	n	n
COC(=O)CCC(=O)OC1(C)C(=O)C2=CN(Cc3ccco3)C(c3ccc(OC)cc3)=CC2=C(Br)C1=O (centres undefined)	x	x	n	n	n	n
Cc1ccnc(NS(=O)(=O)c2ccc(NC(=O)c3cc(-c4ccc(Br)cc4)nc4ccccc34)cc2)n1	n	n	n	n	62	n
COc1ccccc1NC(=O)CCS(=O)(=O)c1cc2c(cc1Cl)NC(=O)CO2	n	n	n	n	n	n
CC(/C=C/c1ccc(N(C)C)cc1)=N\N=C1\NC(=O)CC(C(=O)Nc2ccccc2)S1 (centres undefined)	n	n	n	n	74.6	n
Cc1cc(NC(=O)CN2C(=O)c3ccccc3C2=O)no1	n	n	n	n	49.7	n
Cc1c(C(=O)NNC(=S)NCc2ccc(Cl)cc2)oc2ccccc12	n	n	n	n	82	n
COc1ccc(OC)c(S(=O)(=O)N(C(C)=O)c2ccc3oc(=O)sc3c2)c1	n	n	n	n	n	n
C[C@H](CO)N1C[C@H](C)[C@@H](CN(C)Cc2ccc(C(=O)O)cc2)Oc2ccc(NS(C)(=O)=O)cc2C1=O	n	n	x	n	x	x
CCOC(=O)/C(=N\Nc1ccc(OC)cc1)c1csc(Nc2ccccc2)n1	n	n	n	n	60	n
COc1cc(C(=O)OC(C)CN2CCCCC2)cc(OC)c1OC (centres undefined)	n	n	n	n	n	n
Cc1onc(-c2ccccc2)c1C(=O)NNC(=S)NC(=O)c1ccc(Br)cc1	n	n	n	n	125	n
C=CCN1C(=O)c2ccc(C(=O)N(CCOC)c3c(N)n(CCCC)c(=O)[nH]c3=O)cc2C1=O	n	n	n	n	n	n
O=C(CCCN1C(=O)NC2(CCCC2)C1=O)NCc1ccccc1	n	n	n	n	x	n
Cc1cc(C)nc(Nc2nc(C(N)Cc3ccccc3)cs2)n1 (centres undefined)	x	n	x	x	x	x
CCCC(=O)N/C(N)=N/c1nc(C)c2cc(C)ccc2n1	x	n	n	n	n	n
O=S1(=O)Nc2c(ccc3cccnc23)-c2ccccc21	n	n	n	n	112.3	n
Cc1cc2c(cc1C)-n1nnnc1C(N1CCN(c3ccccn3)CC1)C(c1ccc3c(c1)OCO3)=N2 (centres undefined)	x	n	x	x	x	x
Cc1ccccc1C(=O)/C(C#N)=N/Nc1c(C)n(C)n(-c2ccccc2)c1=O	n	n	n	n	66.0	n
SMILES	IDE cell activ	Granule exo inh	PP1 inh	IDE cell inh	SKKanGAS inh	PP5 primary
Cc1noc(NS(=O)(=O)c2ccc(NC(=O)NC(C)(C(F)(F)F)C(F)(F)F)cc2)c1C	n	n	n	n	n	n
Cc1cccc(C)c1OCC(=O)NCC1CCCO1 (centres undefined)	n	n	n	n	n	n
Cc1nn(C)c(C)c1C(C)NC(=O)c1cc(COc2ccc(F)c(F)c2)on1 (centres undefined)	n	n	n	n	n	n
CN1C(=O)/C(=C/c2ccccc2Cl)Sc2ccc(C(=O)N3CCCC3)cc21	n	n	n	n	99	n
COc1ccc(C(C(=O)NCc2ccccc2)N(Cc2ccco2)C(=O)c2snc(C(N)=O)c2N)cc1OC (centres undefined)	n	55.7	n	n	n	n
CCCCCN(C(=O)CCC(=O)OCC(=O)N(C)c1ccccc1)c1c(N)n(CCCC)c(=O)[nH]c1=O	n	n	n	n	n	n
CCn1c(C)nc2cc(C(=O)NNC(=S)Nc3ccc(C)cc3)ccc21	n	n	n	n	n	n
COCCCNC1=C(Cl)C(=O)c2ccccc2C1=O	n	56	n	n	n	n
Cc1ccc(N(C)S(=O)(=O)c2ccc3c(c2)CC(C)N3C(=O)C2CC2)cc1 (centres undefined)	n	n	n	n	102	n
c1ccc(CSc2ncnc3c2oc2ccccc23)cc1	n	n	n	n	52	n
O=C(NNC(=S)NC(=O)c1ccco1)c1ccc(NC(=O)c2ccccc2)cc1	n	n	n	n	61	n
O=[N+]([O-])c1cc(Cl)cc(/C=N/Nc2nc3ccccc3s2)c1O	n	n	n	n	82	n
O=C(N/N=C/c1cc([N+](=O)[O-])ccc1Cl)c1cc(-c2ccccc2)nc2ccccc12	n	n	n	n	n	n
O=C(N/N=C/c1ccccc1)c1ccc2c(c1)OCO2	n	n	n	n	n	n
O=C(NC1CC1)C1CCN(C2CCN(C(=O)/C=C/c3ccc(F)cc3)CC2)CC1	n	n	n	n	n	n
CC(=O)Oc1c(I)cc(I)cc1C(=O)Nc1ccc(Cl)cc1	n	n	n	n	124	n
COc1cccc(/C=C2\N=C(C3CCCCC3)OC2=O)c1OC	n	60	n	n	n	n
O=C(Nc1ccccc1Sc1ccccc1)c1ccccc1F	n	n	n	n	61	n
COCCCNc1c2c3c(cccc3[nH]c1=O)C(=O)c1ccccc1-2	33	n	n	n	x	n
NC(=O)CC(NC(=O)c1ccc(Br)cc1)c1ccc(NCc2ccc(F)c(F)c2)c([N+](=O)[O-])c1 (centres undefined)	n	n	n	n	n	n
Cc1cccc(C)c1NC(=O)CNC(=O)c1cn(-c2ccccc2)nc1-c1ccccc1	n	n	n	n	n	n
CC(/C=C1\SC(=S)N(NS(=O)(=O)c2ccccc2)C1=O)=C\c1ccccc1	n	n	n	n	57	n

From PubChem BioAssay
